# In the supplement of paper PMC8728848:
# Many of the other results were omitted from the sample, so the strongest signals are more common in it than they were.
# B1: GS7807G-bfa-506-18-506 (Bacteroides fragilis) (protein)
# chain: ASCDKFDEINTDPDATTKVTSSLLATGLLLDITSSSASKSFIYDELLAKQMAWGESMEDYQYNVFGRSGFGGYTTLINAQKMVESVSDDNVNAYDGLAHFIKAYKIFYMSMEMGDLPYEEALQGELGLVRPKYNTQKEVMNFILSDLETAYELFSTAKDFDGDPILGGSISKWKKATTAFQLKVLMHLSKKESDADLKVKERFARIVASGSLMESNEDNLQMKYADKANTVYPFHNTNTKHAGYAMLSTMLIDKFKATGDIRMFYYAKPAKAKLNEGVTADSWDAYIGTDPSLPFEQIEKAYATEQYSGFNARYTDYPSGEPVVRLGYAEQNFILAEAAVRGWISGDASAYYKKAIRAHMEFIASNTPDEEVYHHGHPITEEAIAAFLETPAIQLSGEKEEDIEKILTQRYLASFMQHPYDVYYDYRRTGYPVLPINPATNRNTMNDRLPMRWMYPKSESDYNLEHQNEALERQFGGVDDVNKLMWILQ
# Tests used:
# Assay in all cases: glycan array binding signal (z-score within array); higher = stronger binding
# Settings in all cases: glycan notation: IUPAC condensed, linker removed
# [1] = biological target: Fuc(a1-2)Gal(b1-3)GlcNAc(b1-2)Man(a1-3)[Fuc(a1-2)Gal(b1-3)GlcNAc(b1-2)Man(a1-6)]Man(b1-4)GlcNAc(b1-4)[Fuc(a1-6)]GlcNAc
# How it was run: (§1)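 Glycan array binding is given as a within-array Z-score, which can be read as non-binding when negative. The arrays, 3228 of them, came from the Consortium for Functional Glycomics database and were retained only where the protein sequence was available. Z-scores were averaged across arrays of the same protein sequence at different concentrations or buffers and across linkers.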
# [2] = biological target: Fuc(a1-2)Gal(b1-3)GlcNAc(b1-3)[Fuc(a1-2)Gal(b1-3)GlcNAc(b1-6)]GalNAc
# How it was run: as §1
# [3] = biological target: Fuc(a1-2)Gal(b1-3)GlcNAc(b1-3)[Gal(b1-4)GlcNAc(b1-6)]Gal(b1-4)Glc
# How it was run: as §1
# [4] = biological target: Fuc(a1-2)Gal(b1-3)GlcNAc(b1-3)[Neu5Ac(a2-6)Gal(b1-4)GlcNAc(b1-6)]Gal(b1-4)Glc
# How it was run: as §1
# [5] = biological target: Fuc(a1-2)Gal(b1-3)[Fuc(a1-4)]GlcNAc(b1-2)Man(a1-3)[Fuc(a1-2)Gal(b1-3)[Fuc(a1-4)]GlcNAc(b1-2)Man(a1-3)]Man(b1-4)GlcNAc(b1-4)GlcNAc
# How it was run: as §1
# [6] = biological target: Fuc(a1-2)Gal(b1-4)[Fuc(a1-3)]GlcNAc(b1-3)[Neu5Ac(a2-6)Gal(b1-4)GlcNAc(b1-6)]Gal(b1-4)Glc
# How it was run: as §1
# [7] = biological target: Fuc(a1-2)[Gal(a1-3)]Gal(b1-3)GalNAc(b1-3)Gal(a1-4)Gal(b1-4)Glc
# How it was run: as §1
# [8] = biological target: Fuc(a1-2)[Gal(a1-3)]Gal(b1-4)GlcNAc(b1-2)Man(a1-3)[Fuc(a1-2)[Gal(a1-3)]Gal(b1-4)GlcNAc(b1-2)Man(a1-6)]Man(b1-4)GlcNAc(b1-4)GlcNAc
# How it was run: as §1
# [9] = biological target: Fuc(a1-2)[Gal(a1-3)]Gal(b1-4)GlcNAc(b1-3)[Fuc(a1-2)[Gal(a1-3)]Gal(b1-4)GlcNAc(b1-6)]GalNAc
# How it was run: as §1
# [10] = biological target: Fuc(a1-2)[GalNAc(a1-3)]Gal(b1-4)GlcNAc(b1-2)Man
# How it was run: as §1
# [11] = biological target: Fuc(a1-2)[GalNAc(a1-3)]Gal(b1-4)GlcNAc(b1-3)Gal(b1-4)GlcNAc(b1-3)Gal(b1-4)GlcNAc
# How it was run: as §1
# [12] = biological target: Fuc(a1-3)[Gal(b1-4)]GlcNAc(b1-2)Man
# How it was run: as §1
# [13] = biological target: Fuc(a1-3)[Gal(b1-4)]GlcNAc(b1-2)Man(a1-3)[Fuc(a1-3)[Gal(b1-4)]GlcNAc(b1-2)Man(a1-6)]Man(b1-4)GlcNAc(b1-4)[Fuc(a1-6)]GlcNAc
# How it was run: as §1
# [14] = biological target: Fuc(a1-3)[Gal(b1-4)]GlcNAc(b1-3)Gal(b1-3)[Fuc(a1-4)]GlcNAc
# How it was run: as §1
# [15] = biological target: Fuc(a1-3)[Gal3S(b1-4)]Glc
# How it was run: as §1
# [16] = biological target: Gal(a1-2)Gal
# How it was run: as §1
# [17] = biological target: Gal(a1-3)Gal(b1-3)GlcNAc(b1-2)Man(a1-3)[Gal(a1-3)Gal(b1-3)GlcNAc(b1-2)Man(a1-6)]Man(b1-4)GlcNAc(b1-4)GlcNAc
# How it was run: as §1
# [18] = biological target: Gal(a1-3)Gal(b1-3)GlcNAc(b1-6)GalNAc
# How it was run: as §1
# [19] = biological target: Gal(b1-3)GalNAc(b1-3)Gal
# How it was run: as §1
# [20] = biological target: Gal(b1-3)GlcNAc(b1-2)Man(a1-3)[Gal(b1-3)GlcNAc(b1-2)Man(a1-6)]Man(b1-4)GlcNAc(b1-4)[Fuc(a1-6)]GlcNAc
# How it was run: as §1
# [21] = biological target: Gal(b1-3)GlcNAc(b1-3)Gal(b1-4)GlcNAc
# How it was run: as §1
# [22] = biological target: Gal(b1-3)GlcNAc(b1-6)[Gal(b1-3)]GalNAc
# How it was run: as §1
# [23] = biological target: Gal(b1-3)GlcNAc6S
# How it was run: as §1
# [24] = biological target: Gal(b1-4)GalNAc(a1-3)[Fuc(a1-2)]Gal(b1-4)GlcNAc
# How it was run: as §1
# [25] = biological target: Gal(b1-4)GlcNAc(b1-2)Man(a1-3)[Gal(b1-4)GlcNAc(b1-2)Man(a1-6)]Man(b1-4)GlcNAc(b1-4)[Fuc(a1-6)]GlcNAc
# How it was run: as §1
# [26] = biological target: Gal(b1-4)GlcNAc(b1-2)Man(a1-3)[Man(a1-6)]Man(b1-4)GlcNAc(b1-4)GlcNAc
# How it was run: as §1
# [27] = biological target: Gal(b1-4)GlcNAc(b1-3)Gal(b1-3)GlcNAc
# How it was run: as §1
# [28] = biological target: Gal(b1-4)GlcNAc(b1-3)Gal(b1-4)GlcNAc(b1-3)Gal(b1-4)GlcNAc(b1-2)Man(a1-3)[Gal(b1-4)GlcNAc(b1-3)Gal(b1-4)GlcNAc(b1-3)Gal(b1-4)GlcNAc(b1-2)Man(a1-6)]Man(b1-4)GlcNAc(b1-4)[Fuc(a1-6)]GlcNAc
# How it was run: as §1
binder,measurement,setting,value
B1,glycan array binding signal (z-score),[1],0.142
same,glycan array binding signal (z-score),[2],3.91
same,glycan array binding signal (z-score),[3],0.516
same,glycan array binding signal (z-score),[4],-0.857
same,glycan array binding signal (z-score),[5],0.421
same,glycan array binding signal (z-score),[6],-0.781
same,glycan array binding signal (z-score),[7],-0.536
same,glycan array binding signal (z-score),[8],3.93
same,glycan array binding signal (z-score),[9],0.293
same,glycan array binding signal (z-score),[10],-0.111
same,glycan array binding signal (z-score),[11],-0.91
same,glycan array binding signal (z-score),[12],0.315
same,glycan array binding signal (z-score),[13],1.51
same,glycan array binding signal (z-score),[14],-0.716
same,glycan array binding signal (z-score),[15],-0.945
same,glycan array binding signal (z-score),[16],-0.863
same,glycan array binding signal (z-score),[17],4.66
same,glycan array binding signal (z-score),[18],1.31
same,glycan array binding signal (z-score),[19],-0.588
same,glycan array binding signal (z-score),[20],2.73
same,glycan array binding signal (z-score),[21],-0.493
same,glycan array binding signal (z-score),[22],-0.028
same,glycan array binding signal (z-score),[23],0.702
same,glycan array binding signal (z-score),[24],-0.448
same,glycan array binding signal (z-score),[25],2.53
same,glycan array binding signal (z-score),[26],1.4
same,glycan array binding signal (z-score),[27],0.201
same,glycan array binding signal (z-score),[28],5.99
